Reference: the supplement of paper PMC13392028
Over roughly 4,100 sequences, “RBNS R-value (6-mer enrichment in protein-bound RNA vs input library)” has its median near 0.99; the highest 2% begin near 1.4. The entries come from a sample that favours the highest values as a whole.

Test system: PfIESI-1 RRM domain (Plasmodium falciparum ortholog aa 875-1232, GST fusion)
Assay: RBNS R-value (6-mer enrichment in protein-bound RNA vs input library) (ratio); higher = stronger binding preference; the methods of the paper give 50 / 100 / 500 nM protein instead
Outline: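 RNA-recognition-motif regions of orthologous proteins from three Plasmodium species were expressed in E. coli as GST fusions and purified. They were incubated at room temperature with an in vitro transcribed library of random 40-mer RNA, then captured on glutathione magnetic agarose beads and washed three times. Bound RNA and input library were reverse transcribed and sequenced on a MiSeq, and 6-mers from one replicate were scored. The R-value is each motif's enrichment in bound RNA over input, computed with the Burge lab pipeline.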

Row | Sequence | RBNS R-value (protein concentration: 250 nM) | RBNS R-value (protein concentration: 500 nM) | RBNS R-value (protein concentration: 1000 nM)
1 | AACGUG | 0.922 | 0.984 | 0.974
2 | CCUCGA | 1.12 | 1.08 | 1.11
3 | GGGACU | 1 | 0.984 | 1.02
4 | AGCGUA | 0.911 | 0.94 | 0.898
5 | ACACCG | 1.17 | 1.12 | 1.15
6 | AGAUUA | 0.942 | 1.04 | 0.964
7 | CCUUGU | 0.991 | 0.946 | 0.954
8 | AAGGUA | 0.941 | 1.01 | 0.987
9 | AAUUAA | 0.748 | 0.862 | 0.797
10 | UUAGAA | 0.943 | 1.05 | 0.999
11 | UCCGUC | 0.938 | 0.878 | 0.944
12 | GCCUGG | 1.12 | 1.05 | 1.15
13 | UUUUUG | 1.18 | 1.26 | 1.16
14 | CCAUGA | 1.4 | 1.43 | 1.27
15 | UUAUGC | 0.832 | 0.799 | 0.831
16 | CGUAAA | 0.871 | 0.956 | 0.929
17 | CAAUGC | 0.943 | 0.936 | 0.955
18 | UAUUUA | 0.769 | 0.744 | 0.736
19 | CCGGGA | 1.4 | 1.21 | 1.27
20 | UACAAA | 0.828 | 0.904 | 0.843

Row | Sequence | RBNS R-value (protein concentration: 250 nM) | RBNS R-value (protein concentration: 500 nM) | RBNS R-value (protein concentration: 1000 nM)
21 | UACACG | 0.894 | 0.857 | 0.867
22 | CGCCCG | 1.43 | 1.22 | 1.33
23 | CACGUU | 0.886 | 0.866 | 0.874
24 | GAACUG | 1.07 | 1.11 | 1.11
25 | AAAUGC | 0.994 | 1.07 | 1.05
26 | AAAGCU | 0.98 | 1.05 | 1.03
27 | UCUGAU | 1.88 | 1.98 | 1.58
28 | AUUUGU | 0.92 | 0.975 | 0.913
29 | AUGAGC | 1.14 | 1.16 | 1.1
30 | GACCCA | 1.15 | 1.12 | 1.14
31 | GAUUUA | 1.33 | 1.46 | 1.22
32 | CAUUCC | 1.04 | 0.997 | 1.05
33 | ACGAUG | 1.33 | 1.38 | 1.21
34 | GGCACC | 1.38 | 1.2 | 1.29
35 | GAUUAA | 1.24 | 1.42 | 1.2
36 | CUGGGC | 1.06 | 0.987 | 1.04
37 | GGAUGC | 1.04 | 0.968 | 1.07
38 | ACACCU | 1.23 | 1.16 | 1.12
39 | CCAACU | 0.966 | 0.921 | 0.933
40 | UCCCGA | 1.2 | 1.12 | 1.14

Row | Sequence | RBNS R-value (protein concentration: 250 nM) | RBNS R-value (protein concentration: 500 nM) | RBNS R-value (protein concentration: 1000 nM)
41 | ACACCA | 1.16 | 1.1 | 1.1
42 | AGAGAC | 1.18 | 1.21 | 1.17
43 | ACUAGG | 0.943 | 0.956 | 0.957
44 | GCACCC | 1.5 | 1.26 | 1.33
45 | UUCGCC | 1.06 | 0.992 | 1.03
46 | GUUGAU | 1.71 | 1.81 | 1.51
47 | UAUGGC | 1.09 | 1.06 | 0.988
48 | AGAUGG | 1.12 | 1.14 | 1.14
49 | GCCGAG | 1.23 | 1.16 | 1.2
50 | GCAUGG | 0.998 | 0.987 | 1.04
51 | UGUGAG | 0.948 | 1 | 1.06
52 | UGGCUU | 1.01 | 0.984 | 0.967
53 | UGAUGG | 2.48 | 2.56 | 1.9
54 | CAAUGA | 1.34 | 1.41 | 1.24
55 | GCACCG | 1.14 | 1.09 | 1.14
56 | GUCAAG | 0.874 | 0.904 | 0.946
57 | GCCAUA | 0.918 | 0.859 | 0.881
58 | GCACGA | 1.08 | 1.09 | 1.1
59 | AAUUUU | 0.989 | 1.08 | 1.03
60 | AAAGGG | 1.07 | 1.12 | 1.12
